High-throughput results as filed in PubChem.
CYP2C19 activ – human CYP2C19 activators, primary screen, biochemical, luminescence. Cytochrome P450 2C19 (Homo sapiens), P33261. AID 1025, 2008. recombinant CYP2C19, luciferin-H EGE luminescence; active compounds read high; 0 = fully inhibited enzyme, 1 = untreated enzyme. 96,000 tested, under 10 active. activation factor at 5 µM;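 active = activation factor of at least 2 at 5 µM in the primary screen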;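 also: 0 = wells with 2.5 mM tranylcypromine and 1 = vehicle-only wells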
CYP2C9 inh – blockers of cytochrome P450 2C9 activity – biochemical, luminescence, ADME assay, primary screen. P11712. CYP2C9 Supersomes, luciferin-H conversion. inhibition, % at 5 µM. actives 20% (n = 96,000);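 active = blocking of liver enzyme CYP2C9 beyond about 50% at 5 µM, limit read from the data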
Target sequence (P11712 whole entry, looked up): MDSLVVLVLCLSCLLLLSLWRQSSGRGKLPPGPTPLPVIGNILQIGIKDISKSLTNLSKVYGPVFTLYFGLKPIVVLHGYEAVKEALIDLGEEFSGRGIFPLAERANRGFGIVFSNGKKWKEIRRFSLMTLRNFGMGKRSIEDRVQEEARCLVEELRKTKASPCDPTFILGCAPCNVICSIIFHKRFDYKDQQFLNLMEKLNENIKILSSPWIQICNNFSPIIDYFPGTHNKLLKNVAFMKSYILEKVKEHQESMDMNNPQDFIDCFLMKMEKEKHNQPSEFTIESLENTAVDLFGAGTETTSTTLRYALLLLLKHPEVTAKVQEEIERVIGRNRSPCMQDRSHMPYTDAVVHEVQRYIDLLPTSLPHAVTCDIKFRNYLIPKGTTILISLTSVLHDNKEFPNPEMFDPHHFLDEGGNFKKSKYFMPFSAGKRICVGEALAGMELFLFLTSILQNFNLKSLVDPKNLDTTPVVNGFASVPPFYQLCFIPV
CYP2C9 act – human CYP2C9 activators, primary screen, biochemical, luminescence; recombinant CYP2C9, luciferin-H conversion; active compounds read high; factor 1 = untreated enzyme, 0 = blocked; activation factor at 5 µM; actives 1.4% (n = 96,000); AID 1024, 2008;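 active = activation factor of 2 or more for CYP2C9 at a 5 µM dose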;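 also: 0 = sulfaphenazole-blocked wells and 1 = vehicle-only wells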
CYP2C19 inhib – blockers of cytochrome P450 2C19 activity – biochemical, luminescence, ADME assay, primary screen; P33261; CYP2C19 Supersomes, luciferin-H EGE luminescence, 30 min; inhibition, % at 5 µM; actives 21% (n = 96,000); AID 778, 2007;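 active = CYP2C19 inhibition above a set limit at 5 µM in the primary screen, cut at about 50% in these data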;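 also: plate controls were negative control wells for no effect and 2.5 mM tranylcypromine positive control for full effect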
Active calls of the source: *. An excerpt weighted towards active compounds, which were near 31% of everything screened.

SMILES	CYP2C19 activ	CYP2C9 inh	CYP2C9 act	CYP2C19 inhib
Cc1c(C(=O)Nc2ccccc2)oc2c1C(=O)CC(C)(C)C2	1	29	0.7	-1
Cc1nc(N)sc1N=Nc1ccc(Br)cc1	0.7	37	0.6	33
CCOC(=O)C1=C(C)Nc2ccccc2N=C1NC(=O)c1cccc(S(=O)(=O)N(C)C)c1	0.7	93*	0.1	27
Clc1ccc(CON/C=N/c2ncnc3sccc23)c(Cl)c1	0.8	22	0.8	15
CSc1nc2ccc(S(=O)(=O)N3CCCCC3)cc2s1	0.6	17	0.8	41
Clc1ccc(-c2nnc3ccccn23)cc1	1.1	-27	1.3	-13
COC(=O)c1ccc(S(=O)(=O)N(Cc2cc3cc4c(cc3[nH]c2=O)OCO4)C2CCCCC2)cc1	1	1	1	-2
CCOC(=O)C1=C(c2ccccc2)NC(SCC(=O)NC2CCCCC2)=C(C#N)C1c1ccco1 (stereo not drawn)	0.7	61*	0.4	30
O=C(c1cccc(Cl)c1)N1CCN(C(=O)c2ccccc2F)CC1	0.3	54*	0.5	66*
COc1cc(-c2nnc(SCc3cc(=O)oc4cc(O)c(O)cc34)o2)cc(OC)c1OC	1.2	20	0.8	-20
Nc1nc2n(n1)C(c1ccccc1)CC(c1ccc(F)cc1)N2 (stereo not drawn)	0	93*	0.1	98*
CCC(C)c1ccc(NC(=S)NCc2cccs2)cc1 (stereo not drawn)	0.4	33	0.7	58*
Nc1cccc(-c2nc3cc(S(=O)(=O)c4ccc5oc(-c6cccc(N)c6)nc5c4)ccc3o2)c1	0.8	37	0.6	23
O=C(CN(C1CC1)S(=O)(=O)c1ccc(S(=O)(=O)NC2CCCCC2)cc1)Nc1ccccc1	0	96*	0	97*
CCCCSc1nc(C)c(CC(=O)O)c(=O)[nH]1	1	5	1	1
CC(=O)c1c(COC(=O)c2ccccc2)nc2ccccc2[n+]1[O-]	0.3	33	0.7	73*
Cc1cccn2cc(CNC(=O)c3ccco3)nc12	0.9	29	0.7	15
COc1ccc(C(=O)N2CCN(S(=O)(=O)N3CCOCC3)CC2)cc1OC	1.1	-14	1.1	-10
O=C(NCC1COc2ccccc2O1)Nc1ccccc1F (stereo not drawn)	0	85*	0.2	96*
Cc1c(CCOC(=O)CC23CC4CC(CC(C4)C2)C3)sc[n+]1Cc1ccccc1	1	-20	1.2	-4
O=C(NC(Cc1c[nH]c2ccccc12)C(=O)O)c1ccccc1 (stereo not drawn)	0.9	34	0.7	7
Clc1ccccc1C1=Nn2c(nnc2-c2ccncc2)SC1	0.4	72*	0.3	61*
COc1ccccc1N1CCN(C(c2ccc(Cl)cc2)c2nnnn2C(C)(C)C)CC1 (stereo not drawn)	0.1	87*	0.1	89*
N#Cc1c(Sc2ncc(C(F)(F)F)cc2Cl)nsc1C/C=N\OCc1c(F)cccc1Cl	0.7	-83	1.8	33
COc1ccc2c(CC(=O)Nc3ccc(OC)c(NS(=O)(=O)c4ccc(F)cc4)c3)coc2c1	0.3	74*	0.3	72*
SMILES	CYP2C19 activ	CYP2C9 inh	CYP2C9 act	CYP2C19 inhib
Cc1ccc(C(=O)CSc2nccn2-c2ccccc2)cc1	0.4	31	0.7	56*
O=S(=O)(c1cccc2cccnc12)N(CCO)CCO	1.2	-36	1.4	-17
CCOC(=O)Cc1c(C)c2ccc(N(CC)CC)cc2oc1=O	1	-112	2.1*	3
O=C(/C=C/Nc1ccc(F)cc1)c1ccco1	1	3	1	3
COc1ccc(Cl)cc1NC(=O)CSc1nc(N2CCCCC2)nc(N2CCCCC2)n1	0.8	84*	0.2	20
CCNC(=S)NNC(=O)c1cc(C2CC2)nc2ccccc12	1.1	51*	0.5	-11
CN(C)S(=O)(=O)c1ccc(C(=O)OCCCN=C2NS(=O)(=O)c3ccccc32)cc1	0.8	47	0.5	16
COc1ccccc1N1CCN(C(=O)c2ccccc2Oc2ccccc2)CC1	0.3	75*	0.3	74*
CCOC(=O)c1c(NC(=O)CSc2nc3ccccc3s2)sc(C(C)=O)c1C	0.7	78*	0.2	29
Cc1ccccc1CS(=O)(=O)Cc1ccc(C(=O)NCc2ccccn2)o1	0.9	10	0.9	10
COc1ccc(-c2noc(CCC(=O)NCCN3CCN(c4ccccc4F)CC3)n2)cc1	0.6	69*	0.3	45
Cc1ccc(S(=O)(=O)NC(CC(C)C)C(=O)NCc2ccco2)cc1 (stereo not drawn)	0.5	56*	0.4	54*
NS(=O)(=O)c1ccc(NC(=O)COC(=O)CCNC(=O)NC23CC4CC(CC(C4)C2)C3)cc1	0.7	65*	0.4	30
CC1=C(C(=O)OC2CCCCC2)C(c2ccco2)C2=C(CC(C)(C)CC2=O)N1 (stereo not drawn)	1	3	1	1
Cc1ccc(NC(=O)c2sc(Cl)nc2-c2ccccc2)cc1C	0.8	16	0.8	16
Cc1cc(Cl)ccc1OCC(=O)NCc1ccncc1	0	82*	0.2	95*
Cc1ccc(N=Cc2nc(-c3ccco3)oc2O)cc1	0.7	56*	0.4	26
Cc1ccc2c(c1)-c1c(cnn1CC(=O)N(CCC#N)c1ccccc1)CO2	0.8	31	0.7	23
CCc1ccc2c(c1)cc(CN(C(=S)Nc1cccc(C)c1)C1CC1)c1nnnn12	1	68*	0.3	1
Cn1c(SCC(=O)NCc2ccco2)nc2ccccc2c1=O	1	17	0.8	4
Cc1cc(C)c2c(c1)-c1cc(C)nn1C(c1ccc3c(c1)OCO3)N2 (stereo not drawn)	0.7	20	0.8	33
COc1ccc(CN2C(=O)c3ccccc3C(/C=N/OCc3ccc(Cl)cc3)C2=O)cc1 (stereo not drawn)	0.6	78*	0.2	35
CCOc1cc(S(=O)(=O)n2nc(C)cc2C)ccc1F	0.3	16	0.8	73*
CCCn1cc(NC(=O)C2CC(c3cccc(Br)c3)=NO2)cn1 (stereo not drawn)	0.6	-38	1.4	42
COc1cc(-c2nc3c(c(C)nn3-c3ccccc3)c3cc(OC)c(OC)cc23)ccc1O	0.6	48	0.5	38
SMILES	CYP2C19 activ	CYP2C9 inh	CYP2C9 act	CYP2C19 inhib
COCCNC(=O)CN(c1ccc(C)cc1)S(=O)(=O)c1ccccc1	0.9	-11	1.1	12
O=C(CSc1nnc(-c2ccccc2)n1Cc1ccco1)Nc1ccc2c(c1)OCCO2	0.4	55*	0.5	56*
O=C(CCNc1ccccc1)c1cccc([N+](=O)[O-])c1	0.3	29	0.7	67*
COC(=O)CSc1nnc(CNC(=O)c2ccco2)n1-c1ccc(F)cc1	1.2	-15	1.1	-20
CC(C)(C)C(=O)N1CCN(c2c(Cl)cccc2[N+](=O)[O-])CC1	0.4	85*	0.1	65*
COc1ccc(-c2oc3ncnc(NCCN4CCOCC4)c3c2-c2ccc(OC)cc2)cc1	0.8	30	0.7	23
